In assay [1] the test system is Wnt5a (protein binding on small-molecule microarray). As to the kind of experiment: small molecules binding Wnt5a protein – biophysical, small-molecule microarray, 635/667 nm fluorescence, primary screen (AID 1142).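 Further: fluorescence read at 667 nm with signal to noise per printed feature.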 The following applies: 635 nm fluorescence, higher = more signal.
A short description of assay [2]: ATP-based viability of Huh7 replicon cells – cell-based, CellTiter-Glo luminescence, basal, 48 h, cytotoxicity control for HCV replication inhibitor project, primary screen (AID 1143).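 Further: Huh7 hepatoma cells carrying a hepatitis C replication reporter with no stimulus; test concentration not given here.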 The settings on record: higher = more signal, called active from +8 up or from −8 down. A general note: A replicon is a self-replicating genome or part of one, used to study replication in cells.

Assay [3] in a line: Pseudomonas biofilm growth suppression – PAO1 strain, BacTiter-Glo luminescence, LB-PBS, primary screen (AID 1144). The settings on record: P. aeruginosa PAO1 biofilm, 12 h, higher = more signal.
Assay [4] is described as follows: basal CRE-LacZ reporter activity in PC12 – cell-based, unstimulated, primary screen (AID 1145). The following applies: no forskolin, luminescence, 4.5 h, higher = more signal, called active from +8 up or from −8 down.
The nature of assay [5]: forskolin-driven CRE-LacZ activity in PC12 – cell-based, CRE-LacZ reporter, forskolin-stimulated, primary screen (AID 1146).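 Further: PC12 cells with 6xCRE LacZ reporter stimulated by forskolin 10 µM; beta-galactosidase reporter signal reflecting CREB driven transcription.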 The following applies: luminescence, 4.5 h, higher = more signal, called active from +8 up or from −8 down.
Assay [6] concerns the target Streptavidin (Streptomyces avidinii) (UniProt P22629). As to the kind of experiment: compounds binding control protein streptavidin – biophysical, small-molecule microarray, 635/667 nm fluorescence, artefact control for SMM compound annotation, primary screen (AID 1147).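 Further: signal reflects streptavidin binding to arrayed compounds as a control protein.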 The settings on record: higher = more signal.
Assay [7] in a line: probe aInhba binding on compound microarray – biochemical, small-molecule microarray, 635/667 nm fluorescence, primary screen (AID 1148).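 Further: score merges 667nm spot fluorescence with signal-to-noise for antibody binding to printed compounds.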 The settings on record: higher = more signal.
Assay [8] addresses Torsin-1A (Homo sapiens) (UniProt O14656). As to the kind of experiment: TOR1A wild-type binding on microarray – cell lysate, small-molecule microarray, lysate, 635/667 nm, primary screen (AID 1149). The following applies: COS7 hTOR1A-WT lysate, 635 nm fluorescence, higher = more signal.
The target is the same in assay [9]. As to the kind of experiment: torsin A mutant lysate binding on microarrays – cell lysate, small-molecule microarray, COS7 lysate, 635/667 nm fluorescence, primary screen (AID 1150).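 Further: score pools 667 nm emission and signal to noise measuring lysate protein binding.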 The settings on record: COS7 hTOR1A mutant lysate, 635 nm fluorescence, higher = more signal.
The subject of assay [10] is Sonic hedgehog protein (Shh). Nature of the assay: Sonic hedgehog microarray binding compounds – biochemical, small-molecule microarray, 635/667 nm fluorescence, primary screen (AID 1151).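 Further: Shh protein binding to compounds spotted on small-molecule microarray slides; score combines spot fluorescence intensity with signal-to-noise across triplicate slides.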 The settings on record: 635 nm fluorescence, higher = more signal.

Calls of active or inactive are those of the source. Unless noted, how the calls were made is not given here.

Sequence of Torsin-1A (Homo sapiens) (O14656 whole entry, looked up): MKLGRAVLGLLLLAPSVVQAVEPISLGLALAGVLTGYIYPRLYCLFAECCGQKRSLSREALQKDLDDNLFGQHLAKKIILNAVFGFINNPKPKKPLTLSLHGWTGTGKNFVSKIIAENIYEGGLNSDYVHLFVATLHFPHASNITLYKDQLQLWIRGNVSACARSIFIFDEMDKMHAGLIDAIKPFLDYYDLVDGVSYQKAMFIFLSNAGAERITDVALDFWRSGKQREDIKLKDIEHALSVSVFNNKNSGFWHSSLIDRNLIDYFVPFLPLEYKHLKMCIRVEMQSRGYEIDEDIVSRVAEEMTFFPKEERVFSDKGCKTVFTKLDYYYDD
Sequence of Streptavidin (Streptomyces avidinii) (P22629 whole entry, looked up): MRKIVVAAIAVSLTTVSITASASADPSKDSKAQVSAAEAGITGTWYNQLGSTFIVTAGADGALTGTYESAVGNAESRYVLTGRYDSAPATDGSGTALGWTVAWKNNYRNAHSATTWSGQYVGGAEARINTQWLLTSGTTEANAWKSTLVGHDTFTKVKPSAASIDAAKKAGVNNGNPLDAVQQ

Regarding `C=C(COC)/C(=C/C[C@H](OC(C)=O)c1cccc(OCCO)c1)c1cnc2ccccc2c1`, the composite z-score in assay [1] worked out at 0.484; in [6], 1.46; in assay [7], 0.109; with Torsin-1A (Homo sapiens) [8] it was 1.24; with Torsin-1A (Homo sapiens) [9], 0.583; in assay [10], 2.11. Moreover, the z-score in assay [2] was -0.184 (inactive); in [3] it was 0.167 (inactive); in assay [4], 3.72 (inactive); in [5], 0.298 (inactive).

With `O=C1OCC=C[C@H]2OC34C=CCN(c5ccc6ccccc6c5)C(=O)[C@H]3N(CCCCCO)C(=O)[C@@H]4[C@@H]12` (stereo not given in full), the composite z-score in assay [1] is -0.137; in assay [6], -0.884; in [7] it was -0.0963; with Torsin-1A (Homo sapiens) [8], -1.92; in the assay with Torsin-1A (Homo sapiens) [9] it was -1.41; in assay [10] it was -0.968. Further, the z-score in [2] is 0.234 (inactive); in assay [3], 0.494 (inactive); in assay [4], 0.724 (inactive); in assay [5] it was 0.0532 (inactive).

Take `COc1ccc([Si](C)(C)[C@@H]2[C@@H](CCn3cc([C@H](O)c4ccccc4)nn3)O[C@]3(C(=O)N(c4ccccc4)c4ccccc43)[C@H]2C)cc1`: the composite z-score is -0.0872 in [1]; -0.238 in [6]; -0.22 in assay [7]; 0.511 with Torsin-1A (Homo sapiens) [8]; 0.283 with Torsin-1A (Homo sapiens) [9]; 0.618 in assay [10]. In addition, the z-score in assay [2] is -6.24 (inactive); in [3], 0.506 (inactive); in assay [4], 1.6 (inactive); in [5], -0.897 (inactive).

For the compound `CN1C(=O)C2C=CC(C(O)c3ccc(I)cc3)N(Nc3ccccc3)C2C1=O` (stereo not given), the composite z-score is 0.377 in assay [1]; 1.76 in assay [6]; -0.0209 in assay [7]; 0.338 with Torsin-1A (Homo sapiens) [8]; 0.696 with Torsin-1A (Homo sapiens) [9]; -0.0996 in assay [10]. Besides, the z-score was 0.134 (inactive) in [2], -0.507 (inactive) in assay [3], 1.77 (inactive) in assay [4] and 1.34 (inactive) in assay [5].

`COc1ccc([Si](C)(C)[C@@H]2[C@@H](CCn3cc([C@H](O)c4ccccc4)nn3)O[C@]3(C(=O)N(Cc4cccc(N5C(=O)c6cccc7cccc5c67)c4)c4ccccc43)[C@H]2C)cc1`: the composite z-score is -0.537 in [1]; -0.0465 in assay [6]; -0.0963 in assay [7]; -1.06 with Torsin-1A (Homo sapiens) [8]; -0.526 with Torsin-1A (Homo sapiens) [9]; 0.454 in assay [10]. For the same compound, the z-score in [2] was -3.34 (inactive); in assay [3], 0.692 (inactive); in [4], 0.0031 (inactive); in [5], 0.471 (inactive).

On to `Cc1nc2cc(Br)ccc2c(=O)n1Cc1cccc(O)c1`, for which the composite z-score in assay [1] is 0.59; in [6], 0.57; in [7], -0.0567; with Torsin-1A (Homo sapiens) [8] it was 0.995; with Torsin-1A (Homo sapiens) [9], 0.407; in [10], 1.29. Besides, the z-score in assay [2] was 0.267 (inactive); in [3], -0.0703 (inactive); in [4], -1.11 (inactive); in [5] it was -0.978 (inactive).

For `COC(=O)[C@@]1(Cc2ccccc2)[C@H]2c3cc(C(=O)N(C)C)n(CCn4cc([N+](=O)[O-])nc4C)c3C[C@H]2CN1C(=O)c1ccccc1`, the composite z-score is 0.192 in [1]; 0.287 in [6]; -0.147 in [7]; 0.614 with Torsin-1A (Homo sapiens) [8]; 0.464 with Torsin-1A (Homo sapiens) [9]; 0.383 in assay [10]. In addition, the z-score in assay [2] is -0.65 (inactive); in assay [3] it was 0.331 (inactive); in [4], -0.379 (inactive); in [5] it was 1.45 (inactive).

In the case of `Cc1c(NC(=O)/C(C#N)=C/c2ccccc2Cl)c(=O)n(-c2ccccc2)n1C`, the composite z-score is 0.27 in assay [1]; 1.73 in assay [6]; -0.0195 in [7]; 0.461 in the assay with Torsin-1A (Homo sapiens) [8]; 0.159 in the assay with Torsin-1A (Homo sapiens) [9]; 0.0651 in [10]. The z-score is -2.11 (inactive) in assay [2], -0.543 (inactive) in assay [3], -0.321 (inactive) in [4] and -1.21 (inactive) in [5].

For the compound `Nc1cc(Br)ccc1C(=O)O`, the composite z-score is 0.0415 in assay [1]; 0.689 in assay [6]; -0.0719 in assay [7]; 0.136 in the assay with Torsin-1A (Homo sapiens) [8]; 0.474 with Torsin-1A (Homo sapiens) [9]; 0.0009 in [10]. For the same compound, the z-score in assay [2] is 0.389 (inactive); in assay [3], 0.0538 (inactive); in [4], 0.209 (inactive); in [5], -0.929 (inactive).

Turning to `COc1cc(NN2C(C(O)c3ccccc3)C=CC3C(=O)N(C)C(=O)C32)cc(OC)c1OC` (stereo not given), the composite z-score in assay [1] was 0.107; in assay [6] it was 0.194; in assay [7] it was 0.0184; in the assay with Torsin-1A (Homo sapiens) [8] it was -0.0091; in the assay with Torsin-1A (Homo sapiens) [9], 0.576; in [10], 0.36. Also, the z-score in assay [2] is -2.51 (inactive); in assay [3], -0.426 (inactive); in assay [4], 0.0603 (inactive); in assay [5] it was -0.126 (inactive).

`CN1C(=O)C2C=CC(C(O)c3cc(C(F)(F)F)cc(C(F)(F)F)c3)N(NC(=O)OC(C)(C)C)C2C1=O` (stereo not given): the composite z-score in assay [1] stood at 0.135; in [6] it was 1.6; in assay [7], 0.29; with Torsin-1A (Homo sapiens) [8] it was 0.49; with Torsin-1A (Homo sapiens) [9], 1.32; in assay [10] it was 0.433. Also, the z-score in assay [2] is -2.4 (inactive); in assay [3] it was 0.999 (inactive); in assay [4], 0.0467 (inactive); in [5], 0.587 (inactive).

Consider `Cc1ccc(S[C@]2(C(=O)NC(C)C)CC(=O)N(C(C)C)[C@@H]2c2ccc(CO)cc2I)cc1`, for which the composite z-score was -0.0983 in assay [1]; -0.368 in assay [6]; -0.15 in assay [7]; -1.07 in the assay with Torsin-1A (Homo sapiens) [8]; 0.885 in the assay with Torsin-1A (Homo sapiens) [9]; -0.244 in assay [10]. Also, the z-score in assay [2] is -2.59 (inactive); in assay [3] it was -0.468 (inactive); in assay [4], 0.324 (inactive); in assay [5], -0.3 (inactive).

Take `CC(=O)NCCCC[C@@H]1NC(=O)[C@H]2C[C@@H](C(=O)NCCCCCNC(=O)CS)[C@@H](c3cccc(OCCO)c3)N2C1=O`: the composite z-score in [1] is -0.0417; in assay [6], -0.155; in [7] it was -0.128; with Torsin-1A (Homo sapiens) [8] it was 0.498; with Torsin-1A (Homo sapiens) [9] it was 0.092; in assay [10], 1.74. For the same compound, the z-score in assay [2] is 0.321 (inactive); in [3], -0.93 (inactive); in assay [4], -0.13 (inactive); in assay [5], 0.908 (inactive).

For `COc1ccc(C(=O)Nc2cccc(CN3C(=O)[C@@]4(O[C@@H](CC(=O)N(CCO)Cc5ccccc5)[C@H]([Si](C)(C)c5ccc(OC)cc5)[C@H]4C)c4ccccc43)c2)cc1`, the composite z-score is -0.198 in assay [1]; -0.503 in [6]; -0.101 in assay [7]; 0.479 in the assay with Torsin-1A (Homo sapiens) [8]; 1.16 with Torsin-1A (Homo sapiens) [9]; 1.51 in [10]. Moreover, the z-score in assay [2] is -4.44 (inactive); in assay [3] it was -0.244 (inactive); in assay [4] it was 3.3 (inactive); in assay [5], -0.76 (inactive).

These data come from PubChem BioAssay.
